The campaign covered roughly 310,000 compounds. About 14,000 (4.5%) showed an effect of 50% or more. Effects have a minus sign here. The list comes from a sample in which strong results are over-represented; it also holds similar structures and randomly drawn compounds.
Molecular target: human ether-à-go-go-related gene (hERG) potassium channel (human, UniProt Q12809)
Test: primary screen, population patch clamp on CHO cells stably expressing hERG; higher = less effect of the substance
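Note: peak tail current of the secondary pulse compared with the same well before compound.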

human ether-à-go-go-related gene (hERG) potassium channel, sequence (Q12809 whole entry, looked up): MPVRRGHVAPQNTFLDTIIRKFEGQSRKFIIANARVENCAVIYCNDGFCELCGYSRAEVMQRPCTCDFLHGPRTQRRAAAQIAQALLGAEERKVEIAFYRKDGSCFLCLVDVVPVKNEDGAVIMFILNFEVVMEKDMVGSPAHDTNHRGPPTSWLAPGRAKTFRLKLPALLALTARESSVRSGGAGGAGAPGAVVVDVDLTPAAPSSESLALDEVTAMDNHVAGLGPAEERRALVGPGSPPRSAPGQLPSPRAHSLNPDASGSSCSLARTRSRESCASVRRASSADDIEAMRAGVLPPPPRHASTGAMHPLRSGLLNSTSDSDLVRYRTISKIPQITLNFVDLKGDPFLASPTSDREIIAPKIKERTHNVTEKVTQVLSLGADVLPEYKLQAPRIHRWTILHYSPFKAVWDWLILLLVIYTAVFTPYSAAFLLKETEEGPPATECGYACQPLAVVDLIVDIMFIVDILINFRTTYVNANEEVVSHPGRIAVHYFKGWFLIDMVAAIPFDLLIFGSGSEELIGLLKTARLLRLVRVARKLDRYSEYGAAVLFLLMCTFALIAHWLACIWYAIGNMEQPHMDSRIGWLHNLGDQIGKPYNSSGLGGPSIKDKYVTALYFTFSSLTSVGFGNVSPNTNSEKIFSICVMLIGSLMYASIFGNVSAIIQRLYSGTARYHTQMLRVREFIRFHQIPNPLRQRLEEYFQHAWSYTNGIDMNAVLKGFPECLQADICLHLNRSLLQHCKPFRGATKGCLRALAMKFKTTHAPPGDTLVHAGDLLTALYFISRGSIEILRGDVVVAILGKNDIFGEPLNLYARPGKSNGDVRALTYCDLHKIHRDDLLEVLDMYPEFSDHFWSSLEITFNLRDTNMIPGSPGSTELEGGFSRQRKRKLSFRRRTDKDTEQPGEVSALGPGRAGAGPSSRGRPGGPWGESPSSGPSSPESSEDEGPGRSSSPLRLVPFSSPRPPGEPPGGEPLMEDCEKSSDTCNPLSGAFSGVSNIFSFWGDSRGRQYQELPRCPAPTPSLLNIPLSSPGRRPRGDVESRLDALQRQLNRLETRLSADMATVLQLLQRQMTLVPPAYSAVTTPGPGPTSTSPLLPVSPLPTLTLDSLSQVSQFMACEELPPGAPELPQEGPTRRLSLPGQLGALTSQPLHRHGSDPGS

**Q.** CN1CCc2c(sc(N)c2C(=O)O)C1 was tested. Which “hERG current change (%, negative = inhibition) at 10uM” value did it give?
**A.** Its value is 20.8%.

**Q.** For CCN(CC(=O)Nc1ccc(NC(C)=O)cc1)C(=O)c1cccc(-n2cccc2)c1, which “hERG current change (%, negative = inhibition) at 10uM” value is on record?
**A.** Its value is 0.603%.

**Q.** How did the “hERG current change (%, negative = inhibition) at 10uM” value turn out when O=C(NC(=S)Nc1ccc(CN2CCOCC2)cc1)c1cc2ccccc2o1 was run?
**A.** Its value is 11.7%.

**Q.** For O=C(O)C(=O)O.O=[N+]([O-])c1ccc(OCCN2CCCCCC2)cc1, which “hERG current change (%, negative = inhibition) at 10uM” value is on record?
**A.** Its value is -86.1%.

**Q.** COCCNC(=O)C(c1ccc(C)o1)N(C(=O)c1snc(C(N)=O)c1N)c1cc(C)cc(C)c1 (stereo not drawn) was tested. Which “hERG current change (%, negative = inhibition) at 10uM” value did it give?
**A.** Its value is -28.5%.

**Q.** For O=C(Cc1cccs1)N1CCN(c2ccc(F)cc2)CC1, which “hERG current change (%, negative = inhibition) at 10uM” value is on record?
**A.** The value was -4.82%.

**Q.** O=C(CCN1CCN(S(=O)(=O)c2ccc(Br)cc2)CC1)Nc1ccccc1F was tested. Which “hERG current change (%, negative = inhibition) at 10uM” value did it give?
**A.** Its value is -31.2%.

**Q.** For O=C(NCC1CCN(C(=O)c2ccc([N+](=O)[O-])cc2)CC1)C(=O)Nc1ccccc1, which “hERG current change (%, negative = inhibition) at 10uM” value is on record?
**A.** The value was -36.8%.

**Q.** With O=C(O)CC/C(=N/NC(=O)c1cccs1)c1ccccc1 as the molecule, how does the “hERG current change (%, negative = inhibition) at 10uM” value read?
**A.** The value was 6.16%.

**Q.** For COP(=O)(CC(=O)O)c1ccccc1 (stereo not drawn), which “hERG current change (%, negative = inhibition) at 10uM” value is on record?
**A.** Its value is -5.99%.

**Q.** For COc1cc(C(C)=O)ccc1OCC(=O)Nc1ccc(Cl)c(S(=O)(=O)N2CCOCC2)c1, which “hERG current change (%, negative = inhibition) at 10uM” value is on record?
**A.** The value was -66.7%.

**Q.** For COc1ccc(CCNC(=O)CCc2nc3sc4c(c3c(=O)[nH]2)CCCC4)cc1, which “hERG current change (%, negative = inhibition) at 10uM” value is on record?
**A.** Its value is 9.78%.

**Q.** With CC1(C)CC(O)CC(C)(C)N1CC(O)COCCOc1ccc(Br)cc1 (stereo not drawn) as the molecule, how does the “hERG current change (%, negative = inhibition) at 10uM” value read?
**A.** Its value is -42.4%.

**Q.** Which “hERG current change (%, negative = inhibition) at 10uM” value does the source give for O=C(/C=C/c1ccc(Br)cc1)NC1CCCCCC1 here?
**A.** Its value is -4.17%.

**Q.** For Cl.c1ccc(CN2CCN(CCN3CCn4c3nc3ccccc34)CC2)cc1, which “hERG current change (%, negative = inhibition) at 10uM” value is on record?
**A.** Its value is -75.8%.

**Q.** How did the “hERG current change (%, negative = inhibition) at 10uM” value turn out when COc1ccc(NC(=O)C2C3C=CC4(O3)C2C(=O)N(CCN2CCCCC2)C4C(=O)NC2CCCCC2)cc1 (stereo not drawn) was run?
**A.** The value was 9.9%.

**Q.** How did the “hERG current change (%, negative = inhibition) at 10uM” value turn out when Cc1nc2ncnn2c(N2CCN(C(=O)c3cccc(F)c3)CC2)c1C was run?
**A.** Its value is -49.3%.

**Q.** Which “hERG current change (%, negative = inhibition) at 10uM” value does the source give for ClCc1nc2ccccc2n1Cc1ccccc1 here?
**A.** The value was 10.6%.

**Q.** For O=C(CCSc1ccccn1)c1ccccc1, which “hERG current change (%, negative = inhibition) at 10uM” value is on record?
**A.** Its value is 8.82%.

**Q.** C=CCc1ccc(OCCCCNC(C)CC)c(OC)c1.O=C(O)C(=O)O (stereo not drawn) was tested. Which “hERG current change (%, negative = inhibition) at 10uM” value did it give?
**A.** The value was -39.3%.

**Q.** Which “hERG current change (%, negative = inhibition) at 10uM” value does the source give for N=c1n(CCOc2ccccc2)c2ccccc2n1CCN1CCOCC1 here?
**A.** Its value is -42.9%.

**Q.** CC(NC(=O)Cn1nc(-c2ccccc2)ccc1=O)c1ccccc1 (stereo not drawn) was tested. Which “hERG current change (%, negative = inhibition) at 10uM” value did it give?
**A.** Its value is -13.4%.

**Q.** With CN1CCN(c2ccc(NC(=O)CN3CCOCC3)cc2F)CC1 as the molecule, how does the “hERG current change (%, negative = inhibition) at 10uM” value read?
**A.** The value was 24.5%.

**Q.** How did the “hERG current change (%, negative = inhibition) at 10uM” value turn out when Cc1cc(N2CCN(c3cccc(C(F)(F)F)c3)CC2)n2ncnc2n1 was run?
**A.** Its value is -37%.

**Q.** Which “hERG current change (%, negative = inhibition) at 10uM” value does the source give for CSc1ccc(C(=O)C2CCCN(C)C2)cc1 (stereo not drawn) here?
**A.** Its value is -23.1%.

**Q.** For COc1cc(NC(=O)c2ccc(C)cc2)ccc1NC(=O)c1cc2ccccc2o1, which “hERG current change (%, negative = inhibition) at 10uM” value is on record?
**A.** Its value is 15.2%.

**Q.** Which “hERG current change (%, negative = inhibition) at 10uM” value does the source give for CCN1CCN(c2ncnc3c2c(-c2ccccc2)cn3-c2ccc(F)cc2)CC1 here?
**A.** The value was -74.5%.

**Q.** For O=C(c1cc(COc2ccc3ncccc3c2)on1)N1CCC[C@H]1CO, which “hERG current change (%, negative = inhibition) at 10uM” value is on record?
**A.** The value was 4.88%.

**Q.** Which “hERG current change (%, negative = inhibition) at 10uM” value does the source give for CC1CCN(CCOCCOc2ccccc2-c2ccccc2)CC1 here?
**A.** The value was -57.2%.

**Q.** For CCCCN1CCN=C1Nc1ccccc1, which “hERG current change (%, negative = inhibition) at 10uM” value is on record?
**A.** The value was 15.2%.

**Q.** Which “hERG current change (%, negative = inhibition) at 10uM” value does the source give for COc1ccc(-c2nnc3sc(-c4ccco4)nn23)cc1OC here?
**A.** Its value is 3.81%.

**Q.** With COc1ccc(NC(=O)CN2CCC(C)CC2)cc1 as the molecule, how does the “hERG current change (%, negative = inhibition) at 10uM” value read?
**A.** Its value is -4.51%.

**Q.** With COc1cc(NC(=O)C2=C(C)OCCS2)c(Cl)cc1C(=O)NCCN1CCN(C)CC1 as the molecule, how does the “hERG current change (%, negative = inhibition) at 10uM” value read?
**A.** The value was -47.1%.

**Q.** COc1cc(C)cc(CN2CCC(Cc3ccccc3)CC2)c1O was tested. Which “hERG current change (%, negative = inhibition) at 10uM” value did it give?
**A.** Its value is -52.2%.

**Q.** For COc1cc(NC(=O)C2CCC(CNc3c(N4CCC(C)CC4)c(=O)c3=O)CC2)cc(OC)c1 (stereo not drawn), which “hERG current change (%, negative = inhibition) at 10uM” value is on record?
**A.** Its value is 16.7%.

**Q.** CC(CS(=O)(=O)c1ccc2c(c1)NC(=O)CS2)C(=O)NCc1ccccc1Cl (stereo not drawn) was tested. Which “hERG current change (%, negative = inhibition) at 10uM” value did it give?
**A.** Its value is -0.823%.

**Q.** With Nc1c(C(=O)c2ccc(Cl)cc2)sc2c1c(=O)[nH]c(=O)n2-c1ccccc1 as the molecule, how does the “hERG current change (%, negative = inhibition) at 10uM” value read?
**A.** The value was -24.2%.

**Q.** O=C(C1CCCN(c2ncnc3c2nc2n3CCCCC2)C1)N1CCN(c2cccc(Cl)c2)CC1 (stereo not drawn) was tested. Which “hERG current change (%, negative = inhibition) at 10uM” value did it give?
**A.** The value was -72.8%.

**Q.** Cc1cc(N2CCCC(C(=O)Nc3cccc4ccccc34)C2)n2ncnc2n1 (stereo not drawn) was tested. Which “hERG current change (%, negative = inhibition) at 10uM” value did it give?
**A.** The value was -61.9%.

**Q.** With O=C(ONC1=NCCCCC1)c1cccc([N+](=O)[O-])c1 as the molecule, how does the “hERG current change (%, negative = inhibition) at 10uM” value read?
**A.** The value was 0.994%.

**Q.** For COc1cc2c(cc1OC)CN(Cc1cc(OC)c(O)c(OC)c1)CC2, which “hERG current change (%, negative = inhibition) at 10uM” value is on record?
**A.** Its value is -14%.

**Q.** For COc1cccc(NS(=O)(=O)c2ccc3c(c2)n(C)c(=O)c(=O)n3C)c1, which “hERG current change (%, negative = inhibition) at 10uM” value is on record?
**A.** The value was -6.59%.

From publication PMC4336329 (PLoS ONE, 2015)
